# A selection: hits, their analogues and other compounds. The true share with any hit is near 19%.
# TDP1 cell noCPT: qHTS for Inhibitors of human tyrosyl-DNA phosphodiesterase 1 (TDP1): qHTS in cells in absence of CPT. DT40 Tdp1-/- hTDP1 cells, no CPT, ATP luminescence, 48 h. Potency, µM (series often up to 46.2 µM), without a hit: at the highest dose activity change, negative = growth inhibition, usual class: inhibitors. hit rate 15% among 420,000. AID 686978, 2013; note: potency is the fitted concentration of half-maximal effect; % is set by controls: 0 for no effect and ±100 for the full control effect; nearly all actives have a fitted effect of over 55% in size
#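 Cells were dispensed at 400 per well, compounds added by pin tool, plates incubated ≥48 hr at 37 °C, then CellTiter-Glo added for 30 min at room temperature before luminescence reading. Line: DT40 Tdp1-/- complemented with hTDP1; camptothecin omitted.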
# HepG2 tox: kills HepG2 cells in TGF-b inhibitor counter-screen. HepG2 CAGA-GFP viability, ATP luminescence, 18 h. Potency, µM (highest dose often 46.1 µM), for inactives: at the highest dose activity change, negative = cytotoxicity, most hits filed as cytotoxic. hit rate 0.76% among 410,000. AID 588856; note: potency is the fitted concentration of half-maximal effect
#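 CellTiter-Glo luminescence gave cytotoxicity after 18 hours at 37 degrees C. The cells were HepG2 CAGA-GFP in 1% FBS DMEM, stimulated with 500 pg/mL TGF-beta after compound addition. %Activity was normalised to no-cell wells (complete cell-killing) and DMSO (no toxicity), and curves were fitted and classified.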
# TGFb inhibitor: inhibitors of TGF-b signaling; HepG2 CAGA-GFP TGF-b/SMAD3 reporter, GFP fluorescence, 18 h; TGF-beta stimulated, 500 pg/mL final; Potency, µM (titrated, usually from 46.1 µM), for the others: at the highest dose activity, negative = inhibition, most hits filed as inhibitors; hit rate 1.2% among 410,000; note: potency is the fitted concentration of half-maximal effect; % is set by controls: 0 for no effect and ±100 for the full control effect; nearly all actives have a fitted effect of over 65% in size
#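 First, reporter cells (HEPG2 CAGA-GFP) rested 2 h at 37 degrees C. Next, compounds were pinned in and TGF-beta added to 500 pg/mL final. After 18 h, GFP was imaged per cell and summed per well.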
# ASM inhibitor: blocks human secretory acid sphingomyelinase; P17405; placental ASM, HMU-PC fluorogenic substrate, 60 min; AID 504937; Potency, µM (top dose mostly 57.5 µM), for inactives: at the top dose activity change, negative = inhibition, actives largely listed as inhibitors; hit rate 0.006% among 340,000; note: potency is the fitted concentration of half-maximal effect
# Target sequence (P17405 47-631 limits assumed): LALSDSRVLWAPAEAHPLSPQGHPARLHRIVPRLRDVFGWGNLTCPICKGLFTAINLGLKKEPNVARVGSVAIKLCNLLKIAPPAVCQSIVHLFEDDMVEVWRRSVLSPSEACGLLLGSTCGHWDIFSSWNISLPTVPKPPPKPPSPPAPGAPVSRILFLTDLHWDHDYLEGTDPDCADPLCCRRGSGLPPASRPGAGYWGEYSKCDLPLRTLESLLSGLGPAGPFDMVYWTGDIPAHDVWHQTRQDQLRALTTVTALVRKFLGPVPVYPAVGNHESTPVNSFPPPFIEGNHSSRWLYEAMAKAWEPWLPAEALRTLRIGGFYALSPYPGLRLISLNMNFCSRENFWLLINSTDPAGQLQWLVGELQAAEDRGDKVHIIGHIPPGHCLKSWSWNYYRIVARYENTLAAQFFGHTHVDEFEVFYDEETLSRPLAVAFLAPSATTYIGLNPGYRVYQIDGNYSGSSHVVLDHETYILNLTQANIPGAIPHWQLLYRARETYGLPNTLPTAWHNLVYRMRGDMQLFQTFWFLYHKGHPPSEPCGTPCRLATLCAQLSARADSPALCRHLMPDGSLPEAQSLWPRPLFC
#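 Fluorogenic HMU-PC substrate (9 uM final) is turned over by placental ASM in 60 min at 37 C after a 10 min compound preincubation. Reaction ended by alkaline stop (pH 10), with fluorescence read at 386/447 nm.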
# TDP1 cell CPT: growth inhibition of DT40 Tdp1-/-;hTDP1 cells with camptothecin (screen for TDP1 inhibitors); chicken DT40 Tdp1-/-;hTDP1 cells + 20 nM CPT, ATP luminescence, 48 h; Potency, µM (top dose mostly 46.2 µM), without a hit: at the highest dose activity change, negative = growth inhibition, hits mostly inhibitors; hit rate 12% among 420,000; note: potency is the fitted concentration of half-maximal effect; % is set by controls: 0 for no effect and ±100 for the full control effect; nearly all actives have a fitted effect of over 55% in size
#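 Chicken DT40 Tdp1-/- cells stably complemented with human TDP1 were seeded at 400 cells/well in medium containing 20 nM camptothecin, exposed to pin-transferred compounds, and grown at 37 °C for at least 48 hr. Viability was read as ATP luminescence.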
# IL1B secr inh: inhibitors of inflammasome signaling (IL-1 beta secretion); THP-1 LPS/ATP IL-1B secretion, AlphaLISA, 16 h; active compounds read low; activity change, % at 57.5 µM; hit rate 4.7% among 360,000; in the data active = activity change below about -50%; inconclusive = mostly about -30% to -49%; note: % is set by controls: 0 for no effect and ±100 for the full control effect
#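 Secreted IL-1B measured by AlphaLISA bead assay after 16 h compound exposure of THP-1 cells; compounds (final up to 57.5 uM) added 1 h before LPS (250 ng/mL) and ATP (1.25 mM) stimulation; lower signal means less secretion.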
# * hit, by the source's call; i = inactive; ? = inconclusive; . = no result shown; [ ] = dose if it differs, or a comment. Unless noted, calls come from the whole dose curve; as a rule, active = well fitted curve in the direction sought with a large enough effect; inconclusive = small, poorly fitted or top-dose-only effect, or another doubt; inactive = no such curve, though single readings can be large; an effect the other way counts as inactive or inconclusive.
SMILES,TDP1 cell noCPT,HepG2 tox,TGFb inhibitor,ASM inhibitor,TDP1 cell CPT,IL1B secr inh
CC(C)NCC(O)Cn1c2c(c3ccccc31)CCc1c-2cnn1-c1ccccc1 (stereo not given),5.8µM*,-101%,?,-9%,3.7µM*,-16
CCCCOc1[nH]c2nc(-c3ccco3)n(Cc3ccco3)c(=N)c2c1C#N,23µM*,-13%,?,15%,?,-82*
O=C1Nc2ccccc2N(O)N1c1cc(-c2ccccc2)[nH]n1,6%,5%,-29%,0%,-4%,1
CC(C)N1CCC(N2CCN(Cc3ccc(-c4ccccc4Cl)o3)CC2CCO)CC1 (stereo not given),?,-17%,7%,2%,?,?
CCCSCCCNC(=O)CN1C(=O)COc2ccc(S(=O)(=O)N3CCC(C)CC3)cc21,.,-8%,-10%,.,.,.
CN(C(=O)c1cccc(NC(=O)C2CCN(C(=O)OC(C)(C)C)CC2)c1)C1CCCCC1,13µM*,-21%,?,0%,21µM*,3
O=C(Nc1cc(C(F)(F)F)ccc1Cl)c1cc(S(=O)(=O)NCc2ccccc2)ccc1F,?,-1%,12%,.,?,.
Cc1cc(C(=O)N(Cc2nnc(-c3ccc(Cl)cc3)o2)C(C)C)c2ccccc2n1,15µM*,-6%,?,-11%,?,0
COCc1c(C(=O)N2CCN(Cc3ccc(C#N)cc3)CC2)oc2ccccc12,21µM*,-4%,-4%,4%,-30%,-11
O=C(NC1CCCC1)c1cn(C2CCN(Cc3cccc4cccnc34)CC2)nn1,-14%,.,.,.,-12%[9.04 µM],.
CC(C)C(=O)N[C@@H]1c2ccccc2CC[C@H]1OCc1ccccc1,1%,-1%,-12%,-1%,?,-14
NS(=O)(=O)c1ccc(NS(=O)(=O)c2ccc(NC(=O)c3ccc(-c4ccccc4)cc3)cc2)cc1,-28%,-31%,?,-2%,-4%,10
O=C(NC(NC(=S)Nc1ccccc1O)C(Cl)(Cl)Cl)c1ccco1 (stereo not given),18µM*,-36%,2%,-2%,?,-8
O=[N+]([O-])c1ccc(N/N=C/c2c[nH]c3ccccc23)c(S(=O)(=O)Nc2ccc(Cl)cc2)c1,23µM*,-22%,-12%,-24%,?,-7

# Screening data from PubChem.
